14 compounds from PubChem BioAssay (EPA / NIEHS) can be followed below.

Where “and” joins values, the source holds several entries; their conditions need not be identical. Equal entries are not always repeated. Records with an inconclusive call do not appear. Calls of active or inactive are those of the source. How the source made its calls: active means hit-call score of the fitted dose curve at least 0.9, where 1 is the maximum; inconclusive means response in the unintended direction; inactive means score below 0.9.

Assay [1] addresses human Caspase 2 (CASP2), CASP2 (gene 835) (UniProt P42575). The assay can be described thus: NVS_ENZ_hCASP2: NovaScreen (NVS) Enzymatic Assay for human Caspase 2 (CASP2) (AID 2283135). In short, it runs like this:
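Single-point duplicate testing at 25 uM preceded concentration series topping at 50 uM. Activity of the recombinant E. coli-derived protease was followed by fluorescent substrate cleavage 1 h post-dosing, relative to DMSO.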

For assay [2], the target named is Voltage-dependent N-type calcium channel subunit alpha-1B (Rattus norvegicus) (UniProt Q02294). In words: NVS_IC_rCaChN: NovaScreen (NVS) Ion Channel Assay for rat Calcium Channel, Type N (CaChN) (AID 2283317).
Assay [3] has as its target human Aurora Kinase A - serine/threonine-protein Kinase 6 (AurA), AURKA (gene 6790) (UniProt O14965). The assay can be described thus: NVS_ENZ_hAurA: NovaScreen (NVS) Enzymatic Assay for human Aurora Kinase A - serine/threonine-protein Kinase 6 (AurA) (AID 2283142). In short, it runs like this: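 Recombinant human AurA activity read by fluorescence after mobility-shift separation of product from substrate; 1 hour incubation. Chemicals first run in duplicate at 25 uM, then concentration series to 50 uM if over threshold; fitted relative to DMSO.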

Assay [4] concerns the target human Fibroblast Growth Factor Receptor 1 (FGFR1), FGFR1 (gene 2260) (UniProt P11362). In words: NVS_ENZ_hFGFR1: NovaScreen (NVS) Enzymatic Assay for human Fibroblast Growth Factor Receptor 1 (FGFR1) (AID 2283159).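 On AC50: hits lower the signal so potencies describe inhibitors of the kinase.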 In short, it runs like this:
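Cell-free recombinant kinase with fluorescent substrate, product separated by electrophoretic mobility shift; read 1 hour after dosing, loss of signal relative to DMSO. Initial screen in duplicate at 25 uM, actives followed in concentration series.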

Assay [5] deals with human p21 Activated Kinase 4 (PAK4), PAK4 (gene 10298) (UniProt O96013). The assay can be described thus: NVS_ENZ_hPAK4: NovaScreen (NVS) Enzymatic Assay for human p21 Activated Kinase 4 (PAK4) (AID 2283189). In short, it runs like this:
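Extracted PAK4 enzyme activity read by fluorescence with mobility-shift separation 1 h after chemical addition. Duplicate single-concentration screen at 25 uM, DMSO as negative control.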

Assay [6] concerns the target human Raf-1 Proto-Oncogene, serine/threonine Kinase (RAF1), RAF1 (gene 5894) (UniProt P04049). The assay can be described thus: NVS_ENZ_hRAF1: NovaScreen (NVS) Enzymatic Assay for human Raf-1 Proto-Oncogene, serine/threonine Kinase (RAF1) (AID 2283216). In short, it runs like this: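 Single-point screening at 25 uM (duplicate), followed by singleton concentration-response to 50 uM maximum for chemicals exceeding threshold. Enzyme activity from fluorescent substrate-product mobility-shift separation after 1 h, relative to DMSO.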

Assay [7] addresses human Protein Tyrosine Phosphatase Non-receptor Type 2 (PTPN2), PTPN2 (gene 5771) (UniProt P17706). The assay can be described thus: NVS_ENZ_hPTPN2: NovaScreen (NVS) Enzymatic Assay for human Protein Tyrosine Phosphatase Non-receptor Type 2 (PTPN2) (AID 2283207). In short, it runs like this:
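Activity measured as fluorescence after mobility-shift separation of substrate and product, 1 h after compound. Duplicate single-point 25 uM primary testing, concentration series for actives; inhibition scored as signal loss relative to DMSO baseline.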

Assay [8] concerns rat Monoamine Oxidase, MAO-A, Peripheral (MAOAP), gene 29253. In words: NVS_ENZ_rMAOAP: NovaScreen (NVS) Enzymatic Assay for rat Monoamine Oxidase, MAO-A, Peripheral (MAOAP) (AID 2283237). In outline: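 Scintillation counting tracked MAO-A activity in a cell-free rat liver mitochondrial membrane prep, read 1.17 hours after compound addition. Single-point duplicate testing at 25 uM preceded concentration-response follow-up; activity was fitted relative to DMSO.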

Assay [9] addresses human Phosphatase and Tensin Homolog (PTEN), PTEN (gene 5728) (UniProt P60484). In words: NVS_ENZ_hPTEN: NovaScreen (NVS) Enzymatic Assay for human Phosphatase and Tensin Homolog (PTEN) (AID 2283203). In short, it runs like this:
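Loss of fluorescent product signal after mobility-shift separation reports PTEN activity, recombinant human enzyme, 1 h after compound addition. Single 25 uM duplicate screen, then concentration-response on actives; DMSO baseline.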

Assay [10] deals with human Protein Tyrosine Phosphatase Receptor Type C (PTPRC), PTPRC (gene 5788) (UniProt P08575). The assay can be described thus: NVS_ENZ_hPTPRC: NovaScreen (NVS) Enzymatic Assay for human Protein Tyrosine Phosphatase Receptor Type C (PTPRC) (AID 2283212). In outline:
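Absorbance-based phosphatase activity of human PTPRC protein extracted from yeast was measured 1 h post-dosing. Compounds first tested at 25 uM in duplicate, then those passing threshold in singleton concentration series to 50 uM.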

For assay [11], the target named is rat Neurotensin Receptor (NTS), Ntsr1 (gene 366274) (UniProt P20789). In words: NVS_GPCR_rNTS: NovaScreen (NVS) G Protein-Coupled Receptor Assay for rat Neurotensin Receptor (NTS) (AID 2283308). In short, it runs like this: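 Single-point duplicates at 25 uM, then concentration series to 50 uM max for hits, measured radioligand displacement on rat forebrain membrane preparations. Bound label counted by filtration scintillation at 1 h; signal loss relative to DMSO fitted.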
Chain of rat Neurotensin Receptor (NTS), Ntsr1 (gene 366274) (P20789 whole entry, looked up): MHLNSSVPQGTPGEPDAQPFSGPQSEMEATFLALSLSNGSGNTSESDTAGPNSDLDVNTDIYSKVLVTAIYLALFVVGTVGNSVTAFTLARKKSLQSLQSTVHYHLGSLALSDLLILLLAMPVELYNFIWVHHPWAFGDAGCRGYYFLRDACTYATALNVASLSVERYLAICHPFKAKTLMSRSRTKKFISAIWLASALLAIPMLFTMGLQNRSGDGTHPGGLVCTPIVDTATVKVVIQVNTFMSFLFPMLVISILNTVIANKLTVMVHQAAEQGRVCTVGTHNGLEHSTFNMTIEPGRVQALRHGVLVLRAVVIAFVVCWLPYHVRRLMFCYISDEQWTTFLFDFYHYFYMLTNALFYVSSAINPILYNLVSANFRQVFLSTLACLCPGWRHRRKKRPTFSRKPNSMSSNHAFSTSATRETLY

The target in assay [12] is rat Monoamine Oxidase, MAO-B, Peripheral (MAOBP), Maob (gene 25750) (UniProt P19643). In words: NVS_ENZ_rMAOBP: NovaScreen (NVS) Enzymatic Assay for rat Monoamine Oxidase, MAO-B, Peripheral (MAOBP) (AID 2283242).
Chain of rat Monoamine Oxidase, MAO-B, Peripheral (MAOBP), Maob (gene 25750) (P19643 whole entry, looked up): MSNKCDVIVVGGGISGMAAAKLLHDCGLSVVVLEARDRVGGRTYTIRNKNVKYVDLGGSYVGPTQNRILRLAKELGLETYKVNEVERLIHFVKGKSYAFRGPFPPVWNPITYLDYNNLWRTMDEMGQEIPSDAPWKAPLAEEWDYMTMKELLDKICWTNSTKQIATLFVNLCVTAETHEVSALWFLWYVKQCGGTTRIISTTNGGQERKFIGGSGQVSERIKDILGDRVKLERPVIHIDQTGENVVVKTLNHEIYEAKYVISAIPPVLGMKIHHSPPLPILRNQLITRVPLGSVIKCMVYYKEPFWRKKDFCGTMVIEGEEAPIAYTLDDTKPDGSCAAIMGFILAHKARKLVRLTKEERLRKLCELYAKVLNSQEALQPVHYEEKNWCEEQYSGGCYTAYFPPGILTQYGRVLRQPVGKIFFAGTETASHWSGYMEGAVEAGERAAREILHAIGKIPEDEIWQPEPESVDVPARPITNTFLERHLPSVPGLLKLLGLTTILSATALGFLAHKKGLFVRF
Assay [13] relates to guinea pig Atrionatriuretic Peptide Receptor A (ANPA), gene 100135578. In words: NVS_GPCR_gANPA: NovaScreen (NVS) G Protein-Coupled Receptor Assay for guinea pig Atrionatriuretic Peptide Receptor A (ANPA) (AID 2283291). In outline: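 Displacement of specific radioligand from guinea pig cerebellum membranes was read by scintillation after 1 h. A duplicate single-point screen at 25 uM was followed by a concentration series up to 50 uM, analysed relative to DMSO.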

The target in assay [14] is human Epidermal Growth Factor Receptor (EGFR), EGFR (gene 1956) (UniProt P00533). In words: NVS_ENZ_hEGFR: NovaScreen (NVS) Enzymatic Assay for human Epidermal Growth Factor Receptor (EGFR) (AID 2283151). In short, it runs like this:
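Cell-free kinase assay, fluorescence plus electrophoretic mobility shift separating substrate and product, read 1 hour after dosing; loss of signal vs DMSO. Duplicate screen at 25 uM, then concentration-response to 50 uM.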

The target in assay [15] is human NIMA (Never In Mitosis Gene A)-Related Kinase 2 (NEK2), NEK2 (gene 4751) (UniProt P51955). The assay can be described thus: NVS_ENZ_hNEK2: NovaScreen (NVS) Enzymatic Assay for human NIMA (Never In Mitosis Gene A)-Related Kinase 2 (NEK2) (AID 2283188). In short, it runs like this: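 Compounds were first screened in duplicate at 25 uM, with actives followed up in concentration series. Recombinant NEK2 activity, cell-free, was read 1 h after dosing by fluorescence intensity after mobility-shift separation. Signal loss was scored against DMSO.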
Chain of human NIMA (Never In Mitosis Gene A)-Related Kinase 2 (NEK2), NEK2 (gene 4751) (P51955 whole entry, looked up): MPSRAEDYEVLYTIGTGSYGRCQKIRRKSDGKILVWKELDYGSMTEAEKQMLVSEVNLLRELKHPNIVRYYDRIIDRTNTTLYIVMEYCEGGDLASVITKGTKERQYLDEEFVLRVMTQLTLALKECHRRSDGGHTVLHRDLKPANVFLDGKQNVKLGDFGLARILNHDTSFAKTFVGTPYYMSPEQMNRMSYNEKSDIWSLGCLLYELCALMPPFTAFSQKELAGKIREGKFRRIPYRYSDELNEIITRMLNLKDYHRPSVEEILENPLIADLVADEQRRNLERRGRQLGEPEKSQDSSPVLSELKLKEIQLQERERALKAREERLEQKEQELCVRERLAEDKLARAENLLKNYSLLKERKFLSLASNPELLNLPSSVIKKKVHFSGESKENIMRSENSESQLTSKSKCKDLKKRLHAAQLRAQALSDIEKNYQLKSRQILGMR

In assay [16] the target is PPP2CA (gene 5515) (UniProt P67775). The assay can be described thus: NVS_ENZ_hPPP2CA: NovaScreen (NVS) Enzymatic Assay for human Protein Phosphatase 2 Aatalytic subunit Alpha (PPP2CA) (AID 2283199). In outline:
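Cell-free phosphatase activity: fluorescent substrate turnover by recombinant human enzyme, resolved by mobility shift at 1.33 h. Compounds passing the 25 uM duplicate primary screen were rerun in singleton series with a 50 uM top concentration.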

In assay [17] the target is human Tyrosine Protein Kinase Receptor Tie-2 (Tie2), TEK (gene 7010) (UniProt Q02763). The assay can be described thus: NVS_ENZ_hTie2: NovaScreen (NVS) Enzymatic Assay for human Tyrosine Protein Kinase Receptor Tie-2 (Tie2) (AID 2283225). In short, it runs like this: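 Substrate and product were separated by mobility shift and detected by fluorescence after a 1-hour reaction with recombinant Tie2. Chemicals passing a 25 uM single-point screen were titrated to a maximum of 50 uM. Results were normalized to DMSO baseline.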
Chain of human Tyrosine Protein Kinase Receptor Tie-2 (Tie2), TEK (gene 7010) (Q02763 whole entry, looked up): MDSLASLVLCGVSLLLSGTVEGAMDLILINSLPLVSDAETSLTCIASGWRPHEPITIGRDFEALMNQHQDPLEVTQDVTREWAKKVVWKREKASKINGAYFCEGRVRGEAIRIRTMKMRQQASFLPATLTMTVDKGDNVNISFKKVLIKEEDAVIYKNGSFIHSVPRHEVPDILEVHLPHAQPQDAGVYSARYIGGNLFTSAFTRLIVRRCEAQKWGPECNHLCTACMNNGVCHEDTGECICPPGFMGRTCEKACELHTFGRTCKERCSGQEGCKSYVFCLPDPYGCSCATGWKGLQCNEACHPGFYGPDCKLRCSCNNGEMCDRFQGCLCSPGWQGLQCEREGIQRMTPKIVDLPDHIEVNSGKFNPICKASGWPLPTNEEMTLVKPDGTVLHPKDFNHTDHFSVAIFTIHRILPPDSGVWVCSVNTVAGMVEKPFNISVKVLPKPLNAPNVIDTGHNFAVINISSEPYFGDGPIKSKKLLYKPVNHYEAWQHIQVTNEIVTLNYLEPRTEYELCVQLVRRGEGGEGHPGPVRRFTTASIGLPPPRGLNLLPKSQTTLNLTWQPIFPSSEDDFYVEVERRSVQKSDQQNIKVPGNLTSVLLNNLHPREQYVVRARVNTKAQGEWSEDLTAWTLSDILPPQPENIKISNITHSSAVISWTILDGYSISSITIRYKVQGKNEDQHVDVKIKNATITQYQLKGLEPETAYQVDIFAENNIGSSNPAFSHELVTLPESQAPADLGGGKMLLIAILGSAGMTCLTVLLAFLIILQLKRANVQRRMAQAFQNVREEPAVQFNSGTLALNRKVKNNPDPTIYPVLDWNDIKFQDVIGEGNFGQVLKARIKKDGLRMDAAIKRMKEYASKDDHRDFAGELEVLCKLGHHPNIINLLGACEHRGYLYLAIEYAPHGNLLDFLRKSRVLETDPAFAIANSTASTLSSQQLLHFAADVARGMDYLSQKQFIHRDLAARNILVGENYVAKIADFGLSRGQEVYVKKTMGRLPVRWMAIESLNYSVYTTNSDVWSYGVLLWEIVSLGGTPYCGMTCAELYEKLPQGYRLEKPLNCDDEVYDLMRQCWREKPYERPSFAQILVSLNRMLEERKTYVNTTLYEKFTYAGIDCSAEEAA

Assay [18] concerns the target Norway rat Vesicular Monoamine Transporter (VMAT2), neurotransmitter transporter, Slc18a2 (gene 25549) (UniProt Q01827). In words: NVS_TR_rVMAT2: NovaScreen (NVS) Transporter Assay for Norway rat Vesicular Monoamine Transporter (VMAT2), neurotransmitter transporter (AID 2283376).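 Further: actives lower the bound radioligand signal below the DMSO level.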 In outline:
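Filter-based scintillation counting of radioligand bound to rat forebrain-derived VMAT2 protein, cell-free, 1 h post-dose. Signal loss relative to DMSO control scored; single-concentration duplicate screen (25 uM) followed by concentration-response testing of actives.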

The target of assay [19] is rat Corticotropin Releasing Factor Receptor (CRF), Crhr1 (gene 58959) (UniProt P35353). In words: NVS_GPCR_rCRF: NovaScreen (NVS) G Protein-Coupled Receptor Assay for rat Corticotropin Releasing Factor Receptor (CRF) (AID 2283300). In outline:
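Single-concentration (25 uM, duplicate) radioligand binding on rat cortical membrane preparations, counted by scintillation after 2 h. Activity scored as signal loss relative to DMSO negative control.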

Assay [20] has as its target rat Monoamine Oxidase, MAO-B, Central (MAOBC), Maob (gene 25750) (UniProt P19643). In words: NVS_ENZ_rMAOBC: NovaScreen (NVS) Enzymatic Assay for rat Monoamine Oxidase, MAO-B, Central (MAOBC) (AID 2283238). In short, it runs like this: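 Cell-free radiometric assay, rat brain lysate. Read-out: scintillation counts, 1.17 h post-dosing. Screen 25 uM in duplicate; actives (e.g. ≥30% inhibition) then singleton concentration-response, max 50 uM. Activity loss fitted relative to DMSO.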

Assay [21] relates to rat Monoamine Oxidase, MAO-A, Central (MAOAC), gene 29253. The assay can be described thus: NVS_ENZ_rMAOAC: NovaScreen (NVS) Enzymatic Assay for rat Monoamine Oxidase, MAO-A, Central (MAOAC) (AID 2283243).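 Further: potency refers to inhibition seen as signal drop below DMSO baseline.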 In short, it runs like this: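 Enzyme from rat brain, cell-free radiodetection format. Counts taken at 1.5 h; activity fitted against DMSO baseline, loss of signal marking inhibition. Confirmatory concentration series followed the 25 uM duplicate screen.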

Chain of human Aurora Kinase A - serine/threonine-protein Kinase 6 (AurA), AURKA (gene 6790) (O14965 whole entry, looked up): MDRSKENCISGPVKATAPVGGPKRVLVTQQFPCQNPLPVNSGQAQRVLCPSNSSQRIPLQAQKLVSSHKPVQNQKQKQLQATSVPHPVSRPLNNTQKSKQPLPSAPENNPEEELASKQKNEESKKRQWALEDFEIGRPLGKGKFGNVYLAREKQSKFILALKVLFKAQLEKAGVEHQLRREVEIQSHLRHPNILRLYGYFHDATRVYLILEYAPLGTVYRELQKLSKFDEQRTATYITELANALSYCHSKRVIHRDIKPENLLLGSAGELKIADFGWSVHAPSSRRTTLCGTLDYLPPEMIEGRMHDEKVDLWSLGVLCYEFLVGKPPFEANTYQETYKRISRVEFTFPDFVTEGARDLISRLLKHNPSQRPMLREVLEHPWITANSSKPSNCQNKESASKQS
Chain of human Fibroblast Growth Factor Receptor 1 (FGFR1), FGFR1 (gene 2260) (P11362 whole entry, looked up): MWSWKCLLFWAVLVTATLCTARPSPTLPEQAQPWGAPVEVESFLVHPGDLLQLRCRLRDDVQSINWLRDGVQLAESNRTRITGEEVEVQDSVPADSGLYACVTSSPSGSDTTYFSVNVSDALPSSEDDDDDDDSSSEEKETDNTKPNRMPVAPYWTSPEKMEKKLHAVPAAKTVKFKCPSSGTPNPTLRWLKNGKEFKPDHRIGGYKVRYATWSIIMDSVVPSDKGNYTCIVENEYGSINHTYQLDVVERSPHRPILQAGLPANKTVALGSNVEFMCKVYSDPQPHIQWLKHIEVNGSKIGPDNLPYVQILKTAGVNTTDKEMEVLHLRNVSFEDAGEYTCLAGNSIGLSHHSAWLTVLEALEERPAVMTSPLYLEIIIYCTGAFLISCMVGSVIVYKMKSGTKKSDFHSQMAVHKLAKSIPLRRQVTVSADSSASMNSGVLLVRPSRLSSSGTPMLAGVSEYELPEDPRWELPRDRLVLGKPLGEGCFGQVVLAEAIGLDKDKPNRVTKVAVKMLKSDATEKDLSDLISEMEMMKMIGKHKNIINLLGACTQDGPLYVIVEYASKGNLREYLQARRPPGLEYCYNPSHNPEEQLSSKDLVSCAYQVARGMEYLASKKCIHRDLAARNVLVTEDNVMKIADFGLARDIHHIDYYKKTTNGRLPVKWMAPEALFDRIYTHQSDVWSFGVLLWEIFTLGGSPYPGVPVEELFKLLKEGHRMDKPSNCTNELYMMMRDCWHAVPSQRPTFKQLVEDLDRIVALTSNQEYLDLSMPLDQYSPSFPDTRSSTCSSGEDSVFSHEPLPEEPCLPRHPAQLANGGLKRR
Chain of human Caspase 2 (CASP2), CASP2 (gene 835) (P42575 whole entry, looked up): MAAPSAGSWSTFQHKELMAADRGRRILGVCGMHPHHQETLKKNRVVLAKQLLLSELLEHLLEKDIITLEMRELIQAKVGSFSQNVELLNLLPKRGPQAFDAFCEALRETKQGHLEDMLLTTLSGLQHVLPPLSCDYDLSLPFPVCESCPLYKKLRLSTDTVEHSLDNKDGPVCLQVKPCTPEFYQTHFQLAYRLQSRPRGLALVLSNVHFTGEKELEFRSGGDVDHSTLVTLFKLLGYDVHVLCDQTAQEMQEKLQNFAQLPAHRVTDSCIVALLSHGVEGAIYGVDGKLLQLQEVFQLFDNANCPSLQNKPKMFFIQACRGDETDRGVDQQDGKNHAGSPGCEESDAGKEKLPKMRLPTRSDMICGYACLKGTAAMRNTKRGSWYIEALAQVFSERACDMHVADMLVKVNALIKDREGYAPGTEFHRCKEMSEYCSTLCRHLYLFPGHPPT
Chain of Norway rat Vesicular Monoamine Transporter (VMAT2), neurotransmitter transporter, Slc18a2 (gene 25549) (Q01827 whole entry, looked up): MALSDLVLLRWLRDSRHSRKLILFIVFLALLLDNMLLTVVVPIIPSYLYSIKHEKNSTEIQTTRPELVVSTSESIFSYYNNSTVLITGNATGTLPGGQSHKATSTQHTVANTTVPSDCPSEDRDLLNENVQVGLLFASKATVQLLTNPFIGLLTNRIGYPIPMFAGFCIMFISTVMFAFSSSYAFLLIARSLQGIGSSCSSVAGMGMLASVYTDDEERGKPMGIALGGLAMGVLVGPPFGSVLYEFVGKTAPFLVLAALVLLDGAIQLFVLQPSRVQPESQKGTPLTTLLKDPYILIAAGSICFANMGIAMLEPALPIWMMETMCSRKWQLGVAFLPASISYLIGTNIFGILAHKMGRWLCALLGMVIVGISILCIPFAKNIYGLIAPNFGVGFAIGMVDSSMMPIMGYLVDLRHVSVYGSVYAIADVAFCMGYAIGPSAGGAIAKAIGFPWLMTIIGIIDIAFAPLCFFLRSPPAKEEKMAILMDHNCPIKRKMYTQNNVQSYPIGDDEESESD
Chain of PPP2CA (gene 5515) (P67775 whole entry, looked up): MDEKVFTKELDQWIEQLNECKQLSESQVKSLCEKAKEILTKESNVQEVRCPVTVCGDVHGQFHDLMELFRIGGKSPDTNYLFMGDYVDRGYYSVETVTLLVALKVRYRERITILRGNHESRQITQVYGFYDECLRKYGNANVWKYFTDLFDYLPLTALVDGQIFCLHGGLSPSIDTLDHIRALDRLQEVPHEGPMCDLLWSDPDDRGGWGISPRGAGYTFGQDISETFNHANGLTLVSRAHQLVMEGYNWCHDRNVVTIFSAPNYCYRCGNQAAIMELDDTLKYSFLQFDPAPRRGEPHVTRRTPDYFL

Consider `CC[C@@H]1C[C@H](N(Cc2cc(C(F)(F)F)cc(C(F)(F)F)c2)C(C)=O)c2cc(C(F)(F)F)ccc2N1C(=O)OC(C)C`, for which the call in [1] and in assay [2] was inactive.

Turning to `COc1ccc2sc(C(=O)Nc3nnn[nH]3)c(OC(C)C)c2c1`, the values for the AC50 in assay [3] and in assay [6] were 9.98 µM (active) and 25 µM (active), respectively. The compound was called inactive in assay [4] and in [5].

On to `O=C(O)CC(O)C(=O)O` (configuration not stated), for which the result in [3], in [7] and in assay [8] was inactive.

On to `O=S(=O)(O)c1ccc(N=Nc2c(O)ccc3cc(S(=O)(=O)O)ccc23)cc1`, for which the AC50 in assay [1] is 20.4 µM (active). Also, the compound was classed as inactive in assay [9], in [10] and in assay [11].

As for `O=C(N[C@@H](c1ccccc1)[C@@H]1CCCCN1)c1cccc(C(F)(F)F)c1Cl`, the call in [3] and in assay [8] was inactive.

Regarding `Cc1nccn1-c1ccc(Sc2cccc(C3(C(N)=O)CCOCC3)c2)cc1`, the result in [1], in assay [12], in [13] and in assay [2] was inactive.

In the case of `CC/C(=C(/CC)c1ccc(O)cc1)c1ccc(O)cc1`, the call in [3], in assay [14], in assay [15], in assay [16], in assay [7] and in [6] was inactive. Besides, the outcome in assay [17] was inactive. Also, the AC50 was 37 µM (active) in assay [4]; 12 µM (active) and 14.7 µM (active) and 20.5 µM (active) in assay [18].

On to `CCC(O)=C1C(=O)CC(C(=O)O)CC1=O` (configuration not stated), for which the result in assay [1] and in [19] was inactive.

Turning to `Cc1nc(-c2ccccn2)ncc1C(=O)Nn1cc(C)c2cc(F)ccc21`, the compound was called inactive in assay [3], in assay [4], in assay [15], in assay [5], in assay [16] and in assay [17].

With `COc1cc(S(=O)(=O)O)c(C)cc1N=Nc1c(O)ccc2cc(S(=O)(=O)O)ccc12`, the AC50 in assay [1] was 6.73 µM (active); in [11], 16.8 µM (active).

Regarding `Oc1ccc2ccccc2c1`, the AC50 in [3] is 36.6 µM (active); in [8], 12.9 µM (active); in assay [20] it was 14.4 µM (active); in [12] it was 13.3 µM (active); in assay [21] it was 10.2 µM (active).

As to `CC(C)c1ccc(C(=O)N=C(N)N)cc1S(C)(=O)=O`, in [3], the call was inactive.

Regarding `CC(C)(O)c1coc(S(=O)(=O)NC(=O)Nc2c3c(cc4c2CCC4)CCC3)c1`, the compound was classed as inactive in [1] and in [9].

As to `CC(C)CCCCCCOC(=O)C1CCCCC1C(=O)OCCCCCCC(C)C` (configuration not stated), in assay [14], the compound was classed as inactive.
